Assay outcomes: PubChem BioAssay, National Center for Advancing Translational Sciences (NCATS)
Hits are enriched below; roughly 3% of the tested compounds scored in any of these assays.
ALOX12 inh – ALOX12 (human) lipoxygenase inhibition | purified 12hLO, xylenol orange hydroperoxide absorbance | Potency, µM (highest dose often 108 µM), usual class: inhibitors | P18054 | 1.1% of 580,000 active
Target sequence (P18054 whole entry, looked up): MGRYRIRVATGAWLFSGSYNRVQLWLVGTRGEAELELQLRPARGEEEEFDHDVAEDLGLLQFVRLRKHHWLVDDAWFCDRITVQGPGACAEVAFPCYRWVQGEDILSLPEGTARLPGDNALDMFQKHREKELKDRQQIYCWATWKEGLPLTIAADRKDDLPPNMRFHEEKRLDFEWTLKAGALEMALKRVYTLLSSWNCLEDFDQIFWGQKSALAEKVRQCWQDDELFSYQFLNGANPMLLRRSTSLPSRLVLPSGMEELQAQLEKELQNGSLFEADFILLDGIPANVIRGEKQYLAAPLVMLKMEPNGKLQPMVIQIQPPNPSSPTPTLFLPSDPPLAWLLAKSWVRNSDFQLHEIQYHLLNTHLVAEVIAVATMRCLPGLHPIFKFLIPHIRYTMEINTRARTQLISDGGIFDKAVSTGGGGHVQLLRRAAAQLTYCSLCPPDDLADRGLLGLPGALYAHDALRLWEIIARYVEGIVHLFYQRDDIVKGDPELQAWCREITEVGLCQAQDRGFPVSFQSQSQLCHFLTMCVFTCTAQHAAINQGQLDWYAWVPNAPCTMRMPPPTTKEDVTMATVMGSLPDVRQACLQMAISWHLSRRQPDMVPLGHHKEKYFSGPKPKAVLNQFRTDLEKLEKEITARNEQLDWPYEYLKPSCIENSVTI
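Hydroperoxide product was detected by ferrous iron/xylenol orange as the 573 to 405 nm absorbance ratio. Arachidonic acid at 40 uM (final) was turned over for 30 min at room temperature by 150 nM human 12hLO, pH 7.0 Hepes buffer, after 15 min compound preincubation.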
PLK1 PBD inh – inhibitors of human PLK1 polo-box domain binding | Plk1 PBD binding of FITC phosphopeptide, fluorescence polarization | P53350 | Potency, µM, actives largely listed as inhibitors | 2.8% of 360,000 active; further: series mostly up to about 57 µM; nearly all actives have a fitted effect of over 65% in size
VDR inh – vitamin D3 receptor (human) inhibition | 0.93% of 400,000 active | Potency, µM, most hits filed as inhibitors | VDR-SRC2-3 peptide fluorescence polarization, 2 h | P11473
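Compounds are added to VDR with labelled SRC2-3 coactivator peptide and held 2 h at room temperature. Inhibition of the VDR–peptide interaction is then read as a change in fluorescence polarization.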
GCN5L2 inh – GCN5L2 (KAT2A) acetyltransferase inhibition; Q92830; GCN5L2 HAT assay, ThioGlo1 CoA-SH fluorescence; Potency, µM (doses to about 58.9 µM), actives largely listed as inhibitors; 0.21% of 390,000 active
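Titration-based screen in which CoA formation is detected via maleimide probe ThioGlo1 (50uM) turning fluorescent on thiol reaction; substrates H3(1-25) 75uM and acetyl-CoA 70uM, GCN5L2 20nM, 20 min incubation at room temperature.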
Hits are given with their value; - = inactive; ? = inconclusive; . = not tested or not shown; ! = not confirmed by another sample. The call rests on the fitted dose curve; in most records, active means well fitted curve in the direction sought with a large enough effect; inconclusive means small, poorly fitted or top-dose-only effect, or another doubt; inactive means no such curve, though single readings can be large; an effect the other way counts as inactive or inconclusive.

SMILES	ALOX12 inh	PLK1 PBD inh	VDR inh	GCN5L2 inh
Cc1cccc(C(C)C)c1NC(=O)CCc1ncc(-c2ccccc2)o1	-	.	.	.
Cc1cc(SCC(=O)NC(=O)NCc2ccco2)nc2ccccc12	-	?	-	-
COc1cccc(C(=O)CN2CCN(S(=O)(=O)c3ccc(Cl)cc3)CC2)c1	56µM	.	-	-
Clc1ccccc1-c1nnc2sc(-c3ccc4c(c3)OCO4)nn12	?	4.7µM	?	-
CCOC(=O)C1=C(C)N(Cc2ccccc2)C(=O)NC1c1ccc(OC)cc1 (stereo not given)	-	-	-	-
CC(OC(=O)c1cc(=O)[nH]c2ccccc12)C(=O)Nc1cccc2ccccc12 (stereo not given)	-	.	.	.
N#C/C(=C\c1ccco1)C(=O)NC1CCCC1	40µM	.	.	.
O=C(NCCNC(=O)Nc1ccc(Cl)cc1)Nc1ccc(Cl)cc1	12.6µM	-	-	.
CCN(CC)CCSc1nc2ccccc2c(=S)n1-c1ccccc1	?	24µM	-	-
CCOc1cc2cc(C(=O)c3ccccc3O)cnc2cc1OC	8.9µM	.	.	.
CC(C)(C)c1nnc(NC(=O)c2cc(-c3ccccc3)nc3ccccc23)s1	?	24µM	?	-
CCOC(=O)c1oc2ccc(S(=O)(=O)NCC3Cn4cccc4C(=O)N3C)cc2c1C (stereo not given)	35µM	.	.	.
Cc1noc(C)c1-c1cc(NCCN2CCOCC2)ncn1	40µM	.	?	-
CCC(=O)NC(c1cccs1)c1cc([N+](=O)[O-])c2cccnc2c1O (stereo not given)	3.5µM	-	-	-
O=C(Nc1ccc(-c2nc3ccccc3[nH]2)cc1)c1ccccc1NS(=O)(=O)c1ccc(F)cc1	-	27µM	-	-
COc1ccc(/C=C/C(=O)/C=C/c2ccc(OC)cc2)cc1	-	.	.	.
CC(C)(CO)NC(=O)C12CC3CCC(CC(C3)C1)C2	-	.	.	.
N#CC1=C(N)Oc2cc(O)ccc2C1c1ccccc1 (stereo not given)	4.5µM!	-	-	-
O=C(O)c1ccc(-c2ccccc2)[nH]c1=O	-	23.8µM	?	-
CNC(=S)NNC(=O)c1csc(C)c1C	-	.	.	.
CCOC(=O)c1ccc(NC(=O)c2c(NCc3cccs3)sc3c2CCCCC3)cc1	?	.	?	22.4µM
O=C1CSC(=S)N1/N=C/c1c(F)cccc1F	28.2µM	?	-	-
CC(C)c1cc(C(=O)Nc2ccc(C(=O)N(C)C)cc2)c2ccccc2n1	-	.	.	.
CCN1/C(=C/c2ccc3cc(C)cc(C)c3[n+]2CC)Sc2cc(C)ccc21	40µM	-	-	-
O=C(CN1C(=O)c2ccccc2C1=O)NCc1ccccn1	-	-	-	-
SMILES	ALOX12 inh	PLK1 PBD inh	VDR inh	GCN5L2 inh
O=C(CSc1cccc[n+]1[O-])Nc1ccccc1Oc1ccccc1	-	30µM	?	-
COc1cc(-c2onc(C)c2C(=O)N2CCC(Cc3ccc4c(c3)OCO4)CC2)cc(OC)c1OC	-	.	.	.
C[C@@H](C(=O)N[C@@H](Cc1c[nH]c2ccccc12)C(=O)O)n1nnc2ccccc2c1=O	-	30µM	-	-
Cc1ccc2c(c1)Oc1cc(Cl)c(S(=O)(=O)N(C)Cc3ccccc3)cc1C(=O)N2	-	.	.	.
CCC(CC)C(=O)NC[C@@H]1C=C(C)[C@H](Cc2nc3c(C)cccc3[nH]2)C[C@H]1C(C)C	-	.	.	.
O=C1CCC(=O)c2ccc3c4c(ccc1c24)CC3	?	-	-	.
COc1ccc(Br)cc1/C=c1\sc2nc(-c3ccco3)nn2c1=O	22µM	?	-	?
Cc1ccc(NCN2C(=O)C3C4C=CC(C4)C3C2=O)cc1 (stereo not given)	-	3.4µM	?	-
CSc1nc2ccccc2c(=O)n1CC(=O)c1ccccc1C	-	.	.	.
COc1cc(/C=C(/C#N)c2ccccn2)ccc1OCc1cccc(C(F)(F)F)c1	6.31µM	.	.	.
COc1ccc(C2C(=O)N(C3CCCCC3)CC(=O)N2C2CCCC2)cc1 (stereo not given)	-	-	-	-
COc1ccc(S(=O)(=O)Nc2nnc(CC(C)(C)C)s2)cc1	-	30µM	-	-
Cc1ccccc1N=C1Nc2cccc3cccc1c23	-	.	.	.
CCn1c(-c2cccc(Cl)c2)n[nH]c1=S	28.2µM	-	-	-
O=C(NCCCNC(=O)c1c(F)cccc1F)c1c(F)cccc1F	-	-	-	-
CCCCNCc1ccco1	-	.	.	.
CCn1cc(CN2CC(Oc3ccc(-c4noc(-c5ccncc5)n4)cc3)C2)cn1	-	.	.	.
Cc1ccc(NC(=O)c2cc(N3C(=O)CCC3=O)ccc2N2CCOCC2)cc1	-	-	-	-
O=C(O)c1ccc(/C=C/C(=O)c2cc(Cl)ccc2Cl)cc1	-	.	.	.
